Values joined by “and” are separate entries in the source; they are usually repeats but may differ in a detail not shown here. Equal values may be shown once. Over roughly 13,000 compounds, “IFI” has its median near 4; the highest 2% begin near 17. For the sample, the highest values were picked, then their nearest neighbours and some compounds at random.

This assay in a line: GSK_TCMDC: Inhibition Frequency Index (IFI). The number of non-kinase HTS assays where a compound showed > 50 % inhibition, expressed as a percentage of the number of such assays in which the compound was tested. The class given is functional.
As for `CC(=O)C1(c2ccccc2)CCN(CCC(NC(=O)c2cc(C(F)(F)F)cc(C(F)(F)F)c2)c2ccc(Cl)c(Cl)c2)CC1` (stereo not given), the IFI was determined as 1.45%.

`CN(C(=O)OCc1ccccc1)C1CCC(CCN2CCC3(CC2)C(=O)NCN3c2cccc(C(F)(F)F)c2)(c2ccccc2)CC1` (stereo not given) returned an IFI of 8.63%.

`O=C(c1cc(C(F)(F)F)cc(C(F)(F)F)c1)N1CCC(CCN2CCC3(CC2)C(=O)NCN3c2ccccc2)CC1Cc1ccc(Cl)c(Cl)c1` (stereo not given) had an IFI of 20%.

`Cc1cc(NC(=O)[C@@H](Nc2ccc(C#N)c3ccccc23)C2CCCCC2)ccc1F` gave an IFI of 3.85%.

`c1ccc(C(OCCC2CCN(Cc3cccc4cccnc34)CC2)c2ccccc2)cc1` displayed an IFI of 3.1%.

Consider `CC(Cc1ccc(Oc2ccc(Cl)cc2)cc1)NCC(O)c1cccc(Cl)c1` (stereo not given), for which the IFI amounted to 7.3%.

Consider `Cc1ccc(CC(C)NC[C@H](O)c2cccc(Cl)c2)cc1` (stereo not given in full), for which the IFI is 4.38% and 0.72%.

With `CC(Cc1ccc(OC2CCCCC2)cc1)NCC(O)c1cccc(Cl)c1` (stereo not given), the IFI was determined as 21.7%.

In turn, `CN1C2CCC1c1cc(NC(=O)c3cc(-c4ccc(Cl)cc4)cs3)ccc12` (stereo not given) yielded an IFI of 13.3%.

Turning to `CC(Cc1ccc(OCCCCOc2ccccc2)cc1)NCCCn1ccnc1` (stereo not given), the IFI was 32.6%.

As to `CC(Cc1ccc(OCCCCOc2ccccc2)cc1)NCCCN1CCOCC1` (stereo not given), the IFI stood at 30.1%.

Consider `CC(Cc1ccc(OCc2ccccc2)cc1)NCC(O)c1cccc(Cl)c1` (stereo not given), for which the IFI came out at 15.6%.

In the case of `CC(Cc1ccc(OCCOc2ccccc2)cc1)NCC(O)c1cccc(C(F)(F)F)c1` (stereo not given), the IFI came out at 2.9%.

`CCCCCOc1ccc(CC(C)NCC(O)c2cccc(Cl)c2)cc1` (stereo not given) came in with an IFI of 4.86%.

The molecule `CC(Cc1ccc(Oc2ccccc2)cc1)NCC(O)c1cccc(C(F)(F)F)c1` (stereo not given) came in with an IFI of 4.96%.

`COC(C(=O)OCCC1CCCN1C)(c1ccccc1)c1ccccc1` (stereo not given) showed an IFI of 2.19%.

Consider `COC(C(=O)OCCC1CCCN1C)(c1ccccc1)C1CCCCC1` (stereo not given), for which the IFI was determined as 1.45%.

Consider `CC(Cc1ccc(OCCCCOc2ccccc2)cc1)NCCC1CCCN1C` (stereo not given), for which the IFI stood at 32.5%.

For `CN1CC=C(c2c[nH]c3ccc(Sc4ccccc4)cc23)CC1`, the IFI turned out to be 3.7%.

Molecule `CCCCCCC(C)(C)c1cc(O)c2c3c(c(=O)oc2c1)CCN(Cc1ccccc1)C3` had an IFI of 2.22%.

For the molecule `COC(=O)c1ccc(CC(C)NCC(O)c2cccc(OCc3ccccc3)c2)cc1` (stereo not given), the IFI turned out to be 5.76%.

Take `CC1CN=C(Nc2ncc(Cl)cc2Cl)N1` (stereo not given): the IFI came to 0.7%.

For the molecule `CN(C)CCc1c[nH]c2ccc(C(=O)Nc3ccc(-c4ccncc4)cc3)cc12`, the IFI came to 5.19%.

On to `COc1cccc(CN2CCC(CCOC(c3ccccc3)c3ccccc3)CC2)c1O`, for which the IFI was 3.1%.

`CC(C)CNCc1ccc(-c2cccc(CN(C(=O)CCC3CCCC3)C3CCN(Cc4ccccc4)CC3)c2)cc1`: the IFI came out at 9.29%.

Turning to `O=C(Nc1ccccc1C(F)(F)F)NC1CCC(CN2CCC(c3c[nH]c4ccccc34)CC2)CC1` (stereo not given), the IFI is 4.29% and 2.14%.

As for `O=C1c2ccccc2CCC1CCN1CC=C(c2c[nH]c3ccccc23)CC1` (stereo not given), the IFI amounted to 2.92%.

In the case of `O=C(c1cc(C(=O)NCc2ccc(Cl)cc2)c(=O)n(Cc2ccc(Cl)cc2)c1)c1cc(Cl)ccc1O`, the IFI stood at 0%.

Regarding `O=C(Nc1cc(C(F)(F)F)cc(C(F)(F)F)c1)c1cc(Cl)ccc1O`, the IFI is 33.3%.

Molecule `O=C(/C=C/c1ccccc1Cl)NC1CCC(CN2C3CCC2CC(c2c[nH]c4ccccc24)C3)CC1` (stereo not given) displayed an IFI of 6.38%.

Molecule `CCCCCc1cc(O)c2c(c1)OC(C)(C)CC2C1=CCN(Cc2ccccc2)CC1` (stereo not given) returned an IFI of 2.86%.

The molecule `Cc1csc(-c2ccc3[nH]cc(C4=CCN(C)CC4)c3c2)n1` displayed an IFI of 0%.

`CC[C@H]1CN2CC[C@H]1C[C@H]2[C@H](O)c1cc(N2CCCC(CO)C2)nc2ccc(OC)cc12` (stereo not given in full): the IFI was determined as 0%.

With `O=C(NC1CCC(CN2CCC(c3c[nH]c4ccccc34)CC2)CC1)c1cc2cccc([N+](=O)[O-])c2[nH]1` (stereo not given), the IFI amounted to 3.65%.

As to `CC(Cc1ccc(NC(=O)CCCc2ccccc2)cc1)NCCc1cccc(Cl)c1` (stereo not given), the IFI amounted to 4.29%.

Consider `CC(Cc1ccc(NC(=O)CCNCc2ccccc2)cc1)NCCc1cccc(Cl)c1` (stereo not given), for which the IFI worked out at 32.4%.

Molecule `CC(Cc1ccc(NC(=O)[C@H](C)NCCc2cccc(Cl)c2)cc1)NCCc1cccc(Cl)c1` (stereo not given in full) registered an IFI of 9.35%.

Turning to `O=C(/C=C/c1ccccc1Cl)NC1CCC(CN2CCC(c3c[nH]c4ccccc34)CC2)CC1` (stereo not given), the IFI is 5.04% and 6.94%.

`CC(=O)N(Cc1cccc(-c2cccc(CNCc3ccc4c(c3)OCO4)c2)c1)C1CCN(Cc2ccccc2)CC1` gave an IFI of 4.51%.

Molecule `Fc1ccc(N(c2nc(-c3cc(F)cc(C(F)(F)F)c3)cs2)C2CCNCC2)cc1` showed an IFI of 17.1%.

Take `COc1ccc(F)cc1-c1csc(N(c2ccc(F)cc2)C2CCNCC2)n1`: the IFI worked out at 14.4%.

Molecule `COc1ccc(N(c2nc(-c3cc(Cl)ccc3Cl)cs2)C2CCNCC2)cc1` registered an IFI of 23.1%.

The molecule `CCOC(=O)c1c(CN2CCN(C)CC2)n(Cc2ccccc2)c2cc(Br)c(O)cc12` registered an IFI of 5.56%.

In the case of `COc1ccc(C=CC(=O)NC2CCC(CN3CCC(c4c[nH]c5ccccc45)CC3)CC2)cc1` (stereo not given), the IFI is 7.19% and 5.04%.

As for `O=C(C=Cc1ccc(F)c(Br)c1)N1CCC(CN2CCC(c3c[nH]c4ccccc34)CC2)CC1`, the IFI stood at 6.62%.

The molecule `COc1ccc(C2CNCc3c2cc(OC)c(OC)c3Cl)cc1` (stereo not given) displayed an IFI of 2.94%.

With `COc1cc(NC(=O)c2nn(CCCN3CCC4(CC3)C(=O)NCN4c3ccccc3)cc2-c2ccc(Cl)c(Cl)c2)cc(OC)c1OC`, the IFI amounted to 15.4%.

On to `O=C(NCc1ccccc1)c1nn(CCCN2CCC3(CC2)C(=O)NCN3c2ccccc2)cc1-c1ccc(Cl)c(Cl)c1`, for which the IFI came out at 24.3%.

Molecule `O=C1NCN(c2ccc(O)cc2)C12CCN(CCCC(c1ccc(F)cc1)c1ccc(F)cc1)CC2` showed an IFI of 4.32%.

Molecule `O=C(NCc1ccc(S(=O)(=O)N2CCC(CN3CCC(c4c[nH]c5ccccc45)CC3)CC2)s1)c1ccccc1` registered an IFI of 6.85%.

For the molecule `O=C(C=Cc1ccc(Br)cc1)NC1CCC(CN2CCC(c3c[nH]c4ccccc34)CC2)CC1` (stereo not given), the IFI is 6.38%.

Molecule `O=C1Nc2cccc3c2C1(CCCCN1CC=C(c2c[nH]c4ncccc24)CC1)CCC3` (stereo not given) returned an IFI of 4.41%.

The molecule `N[C@@H](CCN1CCC(c2cccc(O)c2)CC1)Cc1ccc(F)c(F)c1` came in with an IFI of 12.1%.

In turn, `N#Cc1c(F)cc(N2CCC(NCC[C@H](N)Cc3ccc(F)c(F)c3)CC2)cc1F` returned an IFI of 21.9%.

As to `CCC1(C)N=C(N)N=C(N)N1c1ccc(Cl)cc1` (stereo not given), the IFI came to 0%.

Take `COc1cccc(C(=O)C2CC2CN2CC=C(c3c(C)[nH]c4ccccc34)CC2)c1` (stereo not given): the IFI came out at 3.74%.

Molecule `CC(Cc1ccc(OCCCCOc2ccccc2)cc1)NCCc1ccccc1Cl` (stereo not given) returned an IFI of 28%.

Take `COc1cccc(CC(C)NCC(O)c2cccc(Cl)c2)c1` (stereo not given): the IFI was 1.44%.

With `C[C@H](Cc1ccc(OCCCCCCOc2ccccc2)cc1)NC[C@@H](O)c1cc(Br)no1`, the IFI was found to be 13.5%.

`CC(Cc1ccc(OCc2ccc(CCN(C)C)cc2)cc1)NCCc1cccc(Cl)c1` (stereo not given) yielded an IFI of 5.84%.

In turn, `CC(Cc1ccc(OCCCCOc2ccccc2)cc1)NCCCc1nc2ccccc2[nH]1` (stereo not given) yielded an IFI of 33.3%.

`COc1cccc(CCNC(C)Cc2ccc(OCCCCOc3ccccc3)cc2)c1` (stereo not given) came in with an IFI of 31%.

Take `CC(Cc1ccc(OCCOc2ccccc2)cc1)NCC(O)c1cccc(Cl)c1` (stereo not given): the IFI turned out to be 6.38%.

Turning to `CNCCCCCCOc1ccc(CC(C)NCC(O)c2cccc(C(F)(F)F)c2)cc1` (stereo not given), the IFI came out at 7.8%.

For `C[C@H](Cc1ccc(OCCCCCCOc2ccccc2)cc1)NC[C@H](O)c1cccc(Cl)c1`, the IFI came out at 7.64%.

As to `Cn1nc(C(F)(F)F)cc1-c1ccc(C(=O)NC2CCC(CN3CCC(c4c[nH]c5ccccc45)CC3)CC2)s1` (stereo not given), the IFI was 6.16%.

Regarding `O=C(Nc1ccc(Cl)c(Cl)c1)N1CCC(CN2CCC(c3c[nH]c4ccccc34)CC2)CC1`, the IFI was 4.23%.

Consider `CC[C@H]1CN2CC[C@H]1C[C@H]2[C@H](O)c1cc(-c2ccccc2C)nc2ccc(OC)cc12`, for which the IFI was 5.44%.

Molecule `CCCCCCCCNCC(O)c1ccc(Cl)c(Cl)c1` (stereo not given) registered an IFI of 11.1%.

In the case of `CN(c1cc(NC(=O)c2cccs2)ccn1)C1CCN(Cc2ccccc2)CC1`, the IFI amounted to 2.78%.

Molecule `CNCCN(C)C(=O)Oc1c(Br)c(C)nc(C)c1-c1ccc(Oc2ccc(OC(F)(F)F)cc2)cc1` had an IFI of 12.4%.

`CNCCCN(C)C(=O)Oc1c(Br)c(C)nc(C)c1-c1ccc(Oc2ccc(OC(F)(F)F)cc2)cc1` gave an IFI of 7.41%.

As to `Cc1nc(C)c(-c2ccc(Oc3ccc(OC(F)(F)F)cc3)cc2)c(OC(=O)N(CCNC(C)C)C(C)C)c1Br`, the IFI turned out to be 18%.

The molecule `COc1cccc(O)c1CNCC(O)c1cccc(C(F)(F)F)c1` (stereo not given) returned an IFI of 0.78%.

In turn, `CC(=O)Nc1ccc2[nH]cc(C3CCN(CC4CCN(C(=O)/C=C/c5ccc(Cl)c(Cl)c5)CC4)CC3)c2c1` returned an IFI of 1.46%.

The record behind these values is ChEMBL document CHEMBL1157539, “Thousands of chemical starting points for antimalarial lead identification” (Nature, 2010).
